This note sets out measurements from PubChem BioAssay.

Where “and” joins values, the source holds several entries; their conditions need not be identical. Equal entries are not always repeated. Results filed as inconclusive are left out. Calls of active or inactive are those of the source. Unless noted, no cut-off is given here; in the data, nearly all actives have AC50 up to about 26 µM.

Assay [1] in a line: viability loss in pontine glioma line – cell-based, SU-DIPG-XVII, MIPE5.0, CellTiter-Glo, qHTS, dose response (AID 1347060).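 For AC50: cells exposed to compound for 48 hours before viability readout.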 Conditions: CellTiter-Glo ATP luminescence.
Assay [2] in a line: viability loss in pontine glioma line – cell-based, SU-DIPG-XIII, MIPE4.0, CellTiter-Glo, qHTS, dose response (AID 1347061; cut-off not given, nearly all actives have AC50 up to about 37 µM;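 note: cells exposed to compound for 48 hours before readout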). Conditions: CellTiter-Glo ATP luminescence. A general note: ATP-based viability assays read luminescence as a measure of living cells.
Assay [3] in a line: viability loss in pontine glioma line – cell-based, JHH-DIPG-1, MIPE4.0, CellTiter-Glo, qHTS, dose response (AID 1347062; cut-off not given, nearly all actives have AC50 up to about 27 µM). The following applies: JHH-DIPG-1 viability, CellTiter-Glo ATP luminescence.
Assay [4] is described as follows: viability loss in pontine glioma line – cell-based, SU-DIPG-XXV, MIPE5.0, CellTiter-Glo, qHTS, dose response (AID 1347065).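 Note: cells exposed to compound for 48 hours before ATP readout.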 Conditions: CellTiter-Glo ATP luminescence.
Assay [5] is described as follows: growth inhibition of DIPG cells – cell-based, MIPE4.0 library, CellTiter-Glo luminescence, qHTS (AID 1347066; cut-off not given, nearly all actives have AC50 up to about 30 µM;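 note: cells exposed to compound for 48 hours before readout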). The following applies: SU-DIPG-VI viability, CellTiter-Glo ATP luminescence.
A short description of assay [6]: JHH-DIPG-1 glioma cell viability, MIPE5.0 library, CellTiter-Glo luminescence, qHTS (AID 1347067).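 Note: cells exposed to compound for 48 hours before readout.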 Conditions: JHH-DIPG-1 glioma viability, CellTiter-Glo ATP luminescence.
Assay [7] is described as follows: viability loss with induced miR-34 in A549 – imaging, A549 dox-inducible miR-34, nuclei and caspase counts, primary screen (AID 1347080;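 active = compounds whose cell count with miR-34 switched on is under 0.7 times the count with it off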). The following applies: A549 miR-34 inducible, Hoechst nuclei count, 48 h.
Assay [8] is described as follows: MELAS cybrid and Rieske KO viability enhancers – cell-based, MELAS cybrids, Rieske KO mouse fibroblasts, CellTiter-Glo, primary screen (AID 1508586;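 active = mean z-score across replicates of 1.96 or higher in either the MELAS or the Rieske mutant cell line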;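 note: z relative to plate mean and SD of compound and empty wells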). Conditions: low glucose.
Assay [9] in a line: viability loss in pontine glioma line – cell-based, SU-DIPG-IV, MIPE4.0, CellTiter-Glo, qHTS, dose response (AID 1347063; cut-off not given, nearly all actives have AC50 up to about 30 µM;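 note: compound exposure lasted 48 hours before the viability readout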). The following applies: CellTiter-Glo ATP luminescence.
The nature of assay [10]: viability loss in pontine glioma line – cell-based, SU-DIPG-XIII, MIPE5.0, CellTiter-Glo, qHTS, dose response (AID 1347064; cut-off not given, nearly all actives have AC50 up to about 23 µM;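 note: cells exposed to compound for 48 hours before the viability read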). Conditions: CellTiter-Glo ATP luminescence.
Assay [11] is described as follows: growth inhibition of DIPG cells – cell-based, MIPE5.0 library, qHTS (AID 1347068; cut-off not given, nearly all actives have IC50 up to about 30 µM;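 for IC50: cells exposed to compound for 48 hours before viability readout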). The following applies: SU-DIPG-XXV viability. (qHTS replaces the single test concentration by a dilution series.)
Assay [12] in a line: compounds altering HSF1 focus formation in cells – imaging, Selleck Cancer Library (AID 1347162; in the data active = plate-normalised HSF1 focus index below about 0.46). Conditions: human cells, HSF1 nuclear foci imaging, at 10 µM; SSMD: measured here: HSF1 foci SSMD mean; cell count: measured here: cell number; plate-normalised HSF1 focus index: stronger effect = lower value.
Setting [13] is: stronger effect = lower value, cell number ratio, induced over uninduced.
Where [14] appears, read: measured here: relative caspase fold change +Dox/-Dox.
[15] abbreviates: measured here: total cells with miR-34 induction, stronger effect = lower value.
[16] abbreviates: measured here: total cells without miR-34 induction.
Setting [17] is: MELAS cybrid survival, CellTiter-Glo 48 h, stronger effect = higher value.
Setting [18] is: Rieske KO mouse fibroblast survival, CellTiter-Glo 72 h.

A word on the AC50: it is the concentration giving half of the maximal activity seen. One may read the IC50 as the concentration that gives 50% inhibition.

As to `O=c1c(O)c(-c2cc(O)c(O)c(O)c2)oc2cc(O)cc(O)c12`, the outcome in [1], in assay [2], in [3], in [4], in assay [5] and in assay [6] was inactive. Besides, the fold change in assay [7] (setting [13]) was 1.07 (inactive) and 0.861 (inactive) and 0.936 (inactive); in [7] (setting [14]) it was 0.806 and 1.45 and 0.825. Also, the cell count was 8570 and 8710 and 9810 in [7] (setting [15]); 8020 and 10100 and 10500 in assay [7] (setting [16]). Besides, the z-score in assay [8] (setting [17]) was -0.358 (inactive); in assay [8] (setting [18]), 0.188.

For `CNC(=O)c1c(F)cccc1Nc1nc(Nc2cc3c(cc2OC)CCN3C(=O)CN(C)C)nc2[nH]ccc12`, the AC50 was 5.25 µM (active) in assay [1]; 0.235 µM (active) in assay [2]; 2.64 µM (active) in [9]; 0.934 µM (active) in assay [10]; 0.661 µM (active) in [4]; 0.0833 µM (active) in assay [5]. Also, in assay [6], the concentration at half-maximal activity (AC50) is 3.32 µM (active). Also, the half-maximal inhibitory concentration (IC50) in assay [11] was 14.8 µM (active). Moreover, the fold change in assay [7] (setting [13]) was 0.926 (inactive); in assay [7] (setting [14]), 0.874. In addition, the cell count in [7] (setting [15]) worked out at 5320; in [7] (setting [16]), 5750. In addition, the z-score is -0.536 (inactive) in [8] (setting [17]) and -0.594 in assay [8] (setting [18]).

For the molecule `CC(=O)OC1C(C)OC(Oc2c(-c3ccc(O)cc3)oc3cc(O)cc(O)c3c2=O)C(O)C1OC(C)=O` (stereo not given), the molecule was classed as inactive in assay [1] and in assay [2]. Also, in [9], the AC50 was 20.9 µM (active).

Consider `CCC(=O)NC[C@H](Cc1ccc(OCCc2nc(-c3ccccc3)oc2C)cc1)N/C(C)=C\C(=O)c1ccc(C(F)(F)F)cc1`, for which the values for the AC50 in [1], in assay [9] and in assay [4] were 16.6 µM (active), 8.33 µM (active) and 13.2 µM (active), respectively. Also, the outcome in assay [2], in assay [5] and in assay [11] was inactive.

As to `CO[C@H]1C[C@@H]2CC[C@@H](C)[C@@](O)(O2)C(=O)C(=O)N2CCCC[C@H]2C(=O)O[C@H]([C@H](C)C[C@@H]2CC[C@@H](OP(C)(C)=O)[C@H](OC)C2)CC(=O)[C@H](C)/C=C(\C)[C@@H](O)[C@@H](OC)C(=O)[C@H](C)C[C@H](C)/C=C/C=C/C=C/1C`, the AC50 is 18.6 µM (active) in [1], 23.5 µM (active) in [9], 16.6 µM (active) in assay [4] and 20.9 µM (active) in assay [6]. Further, in [2], the result was inactive.

As to `COc1cc(Nc2ncc(F)c(Nc3ccc4c(n3)N(COP(=O)(O)O)C(=O)C(C)(C)O4)n2)cc(OC)c1OC`, the AC50 is 1.05 µM (active) in assay [1]; 1.87 µM (active) in assay [2]; 3.32 µM (active) in assay [9]; 3.72 µM (active) in assay [10]; 3.72 µM (active) in assay [4]. Further, the half-inhibitory concentration (IC50) in assay [11] is 4.68 µM (active). Also, the fold change is 0.857 (inactive) in assay [7] (setting [13]) and 0.912 in [7] (setting [14]). The cell count stood at 1024 in [7] (setting [15]), 1190 in [7] (setting [16]) and 7320 in assay [12]. The SSMD in assay [12] is -2.78. Moreover, in assay [12], the plate-normalised HSF1 focus index was 0.825 (inactive). Further, the z-score was -0.637 (inactive) in [8] (setting [17]) and -0.181 in assay [8] (setting [18]).
